Among the data in PubChem BioAssay AID588493 (Sanford-Burnham Center for Chemical Genomics, 2011) are inhibition values, retold here.

“And” between values parts separate entries of the source, which are not always exact repeats. Equal entries are not always repeated. Out of some 360,000 compounds screened, about 2,100 (0.58%) were called active. Only a selection was taken, and actives are over-represented in it overall. Values without a mark were called inactive.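 Rule for the calls: active = inhibition at 20 µM, scaled to each plate's controls, above about 33% (limit read from the data); inactive = the rest.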

26S proteasome non-ATPase regulatory subunit 14 (Homo sapiens), sequence (O00487 whole entry, looked up): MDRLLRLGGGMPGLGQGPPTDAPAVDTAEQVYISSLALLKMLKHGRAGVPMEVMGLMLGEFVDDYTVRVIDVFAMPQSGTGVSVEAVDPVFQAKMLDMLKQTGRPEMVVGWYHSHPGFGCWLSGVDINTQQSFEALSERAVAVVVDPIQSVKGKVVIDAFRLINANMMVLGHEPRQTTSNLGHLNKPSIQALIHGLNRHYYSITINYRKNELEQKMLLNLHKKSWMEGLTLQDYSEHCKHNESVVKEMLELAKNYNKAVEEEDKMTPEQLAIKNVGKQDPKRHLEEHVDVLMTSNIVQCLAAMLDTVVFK

The assay concerns the target 26S proteasome non-ATPase regulatory subunit 14 (Homo sapiens) (UniProt O00487). Briefly: Rpn11 (PSMD14) deubiquitinase inhibitors, primary screen, biochemical, fluorescence polarization, uHTS (AID 588493). As to conditions: human 26S proteasome, Ub4-pepOG fluorescence polarization; at 20 µM; hits give high values; 20S core pre-blocked with epoxomicin.
As to `COCCCNC(=S)N1CCN(c2nc(-c3cccc(OC)c3)cs2)CC1`, the inhibition is 5.4%.
Consider `CCC(=O)N(C)C(c1ccccc1Cl)c1nnnn1-c1c(C)cccc1C` (stereo unspecified), for which the inhibition was 2.8%.
On to `COc1ccc2c(c1)c(=Cc1ccc(N(C)C)cc1)c1cc(-c3ccccc3)[n+](C)n12`, for which the inhibition is 59.4% (active).
Next, `CCCCCOc1ccc(/C=C/C(=O)NCCc2nc3ccccc3[nH]2)cc1OC`: -4.2%; `c1csc(-c2nnc(COc3ccc4c(c3)OCO4)o2)c1`: -8.5%; `O=C(COc1cccc(F)c1)Oc1ccc(C(=O)c2ccccc2)cc1`: 43% (active).
Next, `COc1cc(CO)ccc1OCC(=O)Nc1cccc2ccccc12`: 1.6%; `CN(C)C(=O)c1ccc(NC(=O)c2ccccc2-c2ccccc2)cc1`: 7%; `Cc1oc2c(C)c3oc(=O)c(CC(=O)N[C@@H](CC(C)C)C(=O)N[C@@H](Cc4ccccc4)C(=O)O)c(C)c3cc2c1C`: 71.8% (active).
Take `Cc1ccc(Cl)cc1NC(=O)COC(=O)C1CCCCC1`: the inhibition was -8.8%.
For the molecule `CCNC(=S)Nc1ccc2c(c1)c(=O)n(C)n2Cc1ccc(Cl)cc1`, the inhibition was 8.6%.
Next, `Cc1ccc(/C=N/NC(=O)C2=NNC(c3ccccc3)(c3ccccc3)C2)c(O)c1`: 3.5%; `Cc1cc2cc(CNC(=O)c3cccs3)ccc2[nH]1`: 3.4%; `CC(C)Oc1ccc(S(=O)(=O)N2CCOCC2)cc1NC(=O)C1CCCC1`: 2.4%.
Turning to `O=C(CSc1nc2ccccc2c(=O)[nH]1)Nc1nc(-c2ccc(Br)cc2)cs1`, the inhibition was 132% (active).
In the case of `Cn1c(C(=O)N2CCC(C(N)=O)CC2)cc2c(=O)n(C)c3ccccc3c21`, the inhibition is -3.7%.
The same measure for `O=C(c1ccc(OC2CCN(C(=O)c3cccnc3)CC2)cc1)N1CCCCCC1`: -0.5%; for `O=C(NCc1ccc(Cl)cc1)C1CCN(S(=O)(=O)c2cccs2)CC1`: 4.3%; for `CC(C)Oc1ccc(/C=C(\NC(=O)/C=C/c2ccco2)C(=O)NCCc2nc3ccccc3[nH]2)cc1`: 53.9% (active).
Next, `CC(=O)Nc1c2c(nn1-c1ccc(C)cc1C)CS(=O)C2` (stereo unspecified): 1.3%; `CONc1nc2nonc2nc1NOC`: 2.2%; `CCc1ccc2[nH]c(=O)c(Cc3ccccc3)c(O)c2c1`: -4.6%.
Take `C=CC[n+]1c(-c2ccc(C)cc2)csc1NNC(=O)Nc1ccccc1`: the inhibition was 42.6% (active).
For the molecule `C=CCn1c(=S)[nH]c2scc(-c3ccco3)c2c1=O`, the inhibition was 48.1% (active).
Next, `CCOc1ncccc1C(=O)OCC(=O)Nc1cccc(S(=O)(=O)N2CCCCCC2)c1`: 1.7%; `O=C(Cc1ccccc1)NNC(=O)C1CCN(c2ncccn2)CC1`: -1.3%.
Next, `Cc1cccc(OCc2nnc(SCc3nc4cc(C(F)(F)F)ccc4c(=O)[nH]3)o2)c1`: 46.5% (active); `Cc1cc(C)c(-c2csc(NC(=O)CCCc3nc4ccccc4c(=O)[nH]3)n2)c(C)c1`: 8.9%.
Take `N#Cc1ccc(-c2ccc3nccn3c2)cc1`: the inhibition was 1.6%.
Regarding `COc1ccc(CC(N)c2csc(NC(=O)Nc3ccc(C(C)C)cc3)n2)cc1` (stereo unspecified), the inhibition was 2.4%.
Next, `CCOC(=O)C(=O)Nc1nc(-c2ccccc2)c(CC)s1`: 3.6%.
The same measure for `Cc1cccc(OCc2nnc(SCn3nnc4ccccc4c3=O)o2)c1`: 6.8%; for `COc1ccc2[nH]c(=O)c(CNc3ccc(C)c(C)c3)cc2c1`: -2.9%.
Next, `CCS(=O)(=O)c1ccc(-c2cccc(NC(=O)c3ccc(Br)o3)c2)nn1`: -4.8%; `Cc1ccc(OCC(=O)NCCCNC(=O)c2cccnc2)cc1C`: 0.1%.
`O=C(c1ccc2c(c1)N(Cc1ccc(F)cc1)C(=O)CS2)N1CCOCC1`: the inhibition is 1.1%.
As for `O=C(c1cc(-c2ccc(Cl)s2)nc2ccccc12)N1CCOCC1`, the inhibition is -0.8%.
Next, `CCCOc1ccc(Cn2c(O)cc(=O)[nH]c2=O)cc1`: 65.3% (active).
Next, `CCN(c1ccccc1)S(=O)(=O)c1cc2c(cc1C)n(C)c(=O)c(=O)n2C`: -1.8%; `Cc1ccsc1/C=C1\SC(N2CCOCC2)=NC1=O`: -7.5%.
Next, `Cc1cc(OCC(=O)Nc2nccs2)c2c(C)c(C)c(=O)oc2c1`: 61.1% (active); `CC1(C)C(C=C(Cl)Cl)C1C(=O)N(Cc1ccc(Cl)cc1)C1CCS(=O)(=O)C1` (stereo unspecified): -6.8%; `CCC(=O)N1CCC(C(N)=O)(N2CCCCC2)CC1`: -4.7%.
Consider `O=C(Cc1ccc(F)cc1)N1CCN=C1SCc1cccc([N+](=O)[O-])c1`, for which the inhibition was 3%.
Turning to `COc1ccccc1-c1n[nH]c2c1[C@H](C)CC[C@H]2C(C)C`, the inhibition was 0.4%.
Consider `CCOC(=O)C1(Cc2cccc(OC)c2)CCCN(C(=O)CCSC)C1` (stereo unspecified), for which the inhibition was 5.4%.
The same measure for `O=C(CSc1ccc2nnc(-c3ccccc3)n2n1)N1CCCc2ccccc21`: 39.2%; for `O=C1CSC(=S)N1/N=C/c1ccc(O)c([N+](=O)[O-])c1`: 48.1% (active); for `CC(C)CC1C(=O)N(Cc2cn(CC3CCCCC3)nn2)CCS(=O)(=O)N1Cc1ccc(-c2ccc(Cl)cc2)cc1` (stereo unspecified): -2.7%.
Regarding `O=C(CN1CCc2cc3c(cc2C1)OCCCO3)Nc1ccccc1`, the inhibition is 1.3%.
For `CN(C)CCOc1cccc(Br)c1`, the inhibition was -7.4%.
As for `Cc1ccc2c(c1)nnc1nnc(SCC(=O)O)n12`, the inhibition was -12%.
Take `COc1ccc(NC(=O)c2ccco2)cc1NC(=O)c1ccc(C#N)cc1F`: the inhibition is -5.8%.
Turning to `CCCCN(C=O)c1c(CC)nc2c(OCCC3CCCCC3)cccn12`, the inhibition was 3.8%.
`CC1CCN(c2ccc3c(c2)S(=O)(=O)c2cc(C(=O)O)ccc2C3=O)CC1`: the inhibition is 57.1% (active).
In the case of `COC(=O)c1cccc(NS(C)(=O)=O)c1`, the inhibition was -3.1%.
As for `Cc1csc(=O)n1CCC(=O)OCC(=O)Nc1ccc(N2CCOCC2)cc1`, the inhibition is -1.7%.
`O=C(CCN1CCN(C/C=C/c2ccccc2)CC1)Nc1cccc(F)c1`: the inhibition was 2.3%.
Regarding `CCN1CCCC1CNC(=O)c1cc2cc(OC)c(OC)cc2[nH]1` (stereo unspecified), the inhibition was -10.4%.
The same measure for `Cc1ccc(NC(=O)COc2ccc(/C=N\NC(=O)c3cccnc3)cc2)cc1C`: 91% (active).
Next, `CC(C)CC(O)C1CCN(C(=O)CCc2nnc(-c3ccc4c(c3)OCO4)o2)CC1` (stereo unspecified): -1.9%; `CCC(C)N1CC(=O)N2Cc3[nH]c4ccccc4c3C[C@H]2C1=O` (stereo partly specified): 7.3%.
On to `O=C(NCc1ccccn1)C1CCN(S(=O)(=O)c2ccc(Br)cc2)CC1`, for which the inhibition was -11.1%.
Take `CC(C)(C)C(=O)Nc1c(Br)c(C2CC2)nn1-c1ccccc1`: the inhibition is 9.6%.
On to `CCOc1cc(NC(=O)c2ccccc2C(=O)O)c(OCC)cc1NC(=O)c1ccccc1F`, for which the inhibition is 1.8%.
As to `O=C(NNC(=O)c1ccc(-c2ccccc2)cc1)Nc1ccccc1`, the inhibition was -0.3%.
The same measure for `CCN(CC)S(=O)(=O)c1ccc2nc(CSc3nnnn3-c3ccc(O)cc3)[nH]c2c1`: 0.9%.
With `CCn1c(-c2cc(OC)ccc2OC)csc1=Nc1c(C)n(C)n(-c2ccccc2)c1=O`, the inhibition was 1.2%.
Next, `O=C(Nc1ccc(OCCO)cc1)c1csc([C@H]2C[C@H](O)[C@@H](CO)O2)n1`: 0.7%; `N#Cc1c(-c2ccc(Cl)cc2)c2c([nH]c1=S)CCCC2`: 10.1%.
Regarding `CC(=O)c1sc(N)nc1C`, the inhibition was -7.7% and -13.1%.
Next, `CCCS(=O)(=O)N1CCCC(C(=O)NCc2ccco2)C1` (stereo unspecified): 34.7% (active).
`Cc1ccc(-c2nnc(-c3ccc(NC(=O)c4cccs4)cc3)o2)cc1`: the inhibition is 149% (active).
The same measure for `CCCC1C(c2ccccc2)C(C#N)(C#N)C2(C#N)CC1(N)NC2=O` (stereo unspecified): 3%.
In the case of `COc1ccc(C2c3[nH]c4ccccc4c3C[C@H]3C(=O)N(CC(C)C)CC(=O)N23)c(OC)c1` (stereo partly specified), the inhibition is -8.2%.
As for `CCOC(=O)c1cc(NC(=O)SCC(=O)O)c(C)nc1C`, the inhibition is 1%.
